High-throughput results (PubChem)
Rows were chosen to be rich in hits. Some 3.2% of all compounds tested hit in one or more screens of this group.
CHT inh = inhibitors of human choline transporter CHT; Q9GZV3; CHT-expressing cells, membrane potential dye, choline response; active compounds read low; B-score at 10 µM; 0.86% of 310,000 active;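 active = B-score over 3 SD under the library average, and starting fluorescence ratio not unusually high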;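 also: choline stimulus applied at its EC90 after an EC20 pre-addition; B-score computed on integrated fluorescence ratio after choline addition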
ANO1 activ = activates or potentiates the mouse TMEM16A chloride channel; 0.3% of 340,000 active; Q8BHY3; B-score at 10 µM; HEK293 TMEM16A/YFP-H148Q/I152L, iodide quench fluorescence; active compounds read low;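 active = fluorescence-ratio B-score plate-corrected deviation score at least 3 library SD below zero, with starting fluorescence score within 5 deviations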;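 also: channel opened by trigger with iodide after compound preincubation; score built on the fluorescence ratio of max minus min over baseline; more negative score means more quench and so TMEM16A activation or potentiation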
Kir21 inh = inhibitors of mouse Kir2.1 inward-rectifier potassium channel | P35561 | HEK293-Kir2.1, FluxOR thallium flux fluorescence; active compounds read low | B-score at 10 µM | 0.85% of 310,000 active;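 active = fluorescence ratio B-score at or below minus 3 SD of library scores, with starting-brightness B-score within 2 SD, cut at about -4.2 in these data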;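 also: channel flux triggered by added potassium and thallium sulfate stimulus; B-score of peak minus minimum fluorescence over baseline after thallium stimulus; more negative B-score means stronger Kir2.1 block with less thallium influx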
Target sequence (P35561 whole entry, looked up): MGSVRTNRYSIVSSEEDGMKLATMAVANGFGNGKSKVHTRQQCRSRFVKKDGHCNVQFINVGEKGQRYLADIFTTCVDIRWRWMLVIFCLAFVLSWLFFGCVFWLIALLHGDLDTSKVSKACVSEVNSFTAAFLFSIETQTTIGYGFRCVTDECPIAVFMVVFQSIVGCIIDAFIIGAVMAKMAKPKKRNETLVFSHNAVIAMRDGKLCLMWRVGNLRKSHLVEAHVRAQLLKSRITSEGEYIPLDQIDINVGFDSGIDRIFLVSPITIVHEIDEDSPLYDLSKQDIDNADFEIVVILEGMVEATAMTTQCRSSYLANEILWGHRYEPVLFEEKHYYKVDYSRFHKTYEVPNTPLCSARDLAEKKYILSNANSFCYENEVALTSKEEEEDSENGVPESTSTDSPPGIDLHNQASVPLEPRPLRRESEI
Rce1 inhib = inhibitors of yeast Ras-converting enzyme; Q03530; yeast membranes, quenched prenylated peptide cleavage fluorescence; calls only; 0.27% of 290,000 active; AID 2563;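 active = fall in fluorescence gain of 50% or more versus controls, with final raw signal at or below 3038400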
CHT allo act = allosteric activators of human choline transporter CHT; CHT-expressing cells, membrane potential dye, choline EC20; active compounds read high; LV-AA mutant CHT in HEK293 cells; B-score at 10 µM; 0.49% of 310,000 active; Q9GZV3;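 active = initial fluorescence not abnormally high and integrated response B-score, plate-corrected, over 3 SD above library mean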
TMEM16A inh = blocks the mouse calcium-activated chloride channel TMEM16A; Q8BHY3; HEK293 TMEM16A/YFP iodide influx fluorescence, ionomycin; normalized B-score (activity score, 25-100; higher = stronger inhibition) at 10 µM; 1.2% of 310,000 active;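 active = ratio plate-corrected score three or more library SD toward inhibition, starting fluorescence score within five deviations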;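 also: score derived from kinetic fluorescence span divided by baseline fluorescence per well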
CHT act confirm = human CHT activation, confirmatory screen | shares compounds with CHT allo act | CHT-expressing cells, membrane potential dye fluorescence (FDSS); % of choline EC20–EC90 response window; HEK293 expressing CHT LV-AA mutant; choline added at its EC20 | activation, % at 10 µM | 91% of 2,500 active | AID 504833;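 active = primary screen active, with duplicate mean activation above negative control mean plus 3 SD, cut at about 11% in these data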
HEK293 MP dye = counter-screen for CHT activators: effect in parental HEK293 cells | membrane potential dye fluorescence (FDSS); measured after EC20 choline addition | 62% of 2,500 active | AID 623908 | shares compounds with CHT allo act | ratio readout change at 10 µM, hits read low;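 active = duplicate-averaged ratio beyond 3 SD from buffer wells, up or down, though filed actives are nearly all decreases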
Each line names hits and unclear results; the compound was inactive in the other large screens (follow-up assays come after a bar, where shown).

CCOC(=O)c1cnc2c(c(C)nn2C)c1Oc1ccc(Cl)cc1	CHT allo act 6.4 | CHT act confirm 27 | HEK293 MP dye inactive
COc1cc(C(=O)OCC(=O)NCc2ccco2)cc(OC)c1OC	none
C/C(=N\NC(=S)NCCc1ccccc1)c1ccc(Cl)cc1Cl	none
CCOc1cc(/C=C/c2cccc[n+]2C)ccc1OCC(=O)Nc1ccc(C)cc1	none
CCOC(=O)c1cccc(NC(=O)CSc2nc3ccccc3c(=O)n2CC)c1	none
Cc1ccc(S(=O)(=O)NCCC(=O)N2CCCC(C)C2)cc1 (configuration not stated)	none
CCCCc1c(CCC)c(=N)c2ccccc2n1C	CHT allo act 9.44 | CHT act confirm 64.6 | HEK293 MP dye -26
CCn1c(C)[n+](Cc2ccccc2)c2ccc(C(=O)OC)cc21	CHT allo act 10 | CHT act confirm 27 | HEK293 MP dye -67
Cc1occc1C(=O)NNC(=S)Nc1ccccc1C(F)(F)F	none
Cc1ccccc1Nc1nc(N)c2ccccc2n1	CHT allo act 6.82 | CHT act confirm 11.0 | HEK293 MP dye -44.2
O=C1CN(C(=O)c2ccccc2[N+](=O)[O-])C(c2ccccc2)c2cc(Br)ccc2N1 (configuration not stated)	CHT allo act 6.7 | CHT act confirm 24 | HEK293 MP dye inactive
O=C(OCCn1c(=S)sc2ccccc21)c1ccccc1	none (no result: CHT inh, Kir21 inh, Rce1 inhib, CHT allo act, TMEM16A inh)
Cc1cc(OCC(=O)NNC(=O)c2cccs2)ccc1Br	none
CC(C)COP(=O)(OCC(C)C)C(Nc1ccccc1)c1ccc(F)cc1 (configuration not stated)	none | CHT act confirm 15 | HEK293 MP dye inactive
CCCCN(CCCC)CC(O)CN(c1cc([N+](=O)[O-])ccc1OC)S(=O)(=O)c1ccccc1 (configuration not stated)	CHT allo act 11 | CHT act confirm 53 | HEK293 MP dye -45
O=C(NCCc1ccccc1)c1cc(=O)[nH]c2ccccc12	none
COc1ccc(NC(=O)c2ccc(COc3ccccc3)o2)cc1	none
CCCC(CCC)C(=O)Nc1ccc2c(c1)N(C(=O)CN1CCN(C)CC1)c1ccccc1CC2	CHT allo act 6.7 | CHT act confirm 29 | HEK293 MP dye inactive
Cc1cc(C)cc(-n2ncc3c2CCCC3NC(=O)c2cc(C)n(C)n2)c1 (configuration not stated)	none
CC(=O)COc1ccccc1OC(=O)c1ccco1	none | CHT act confirm inactive | HEK293 MP dye inactive
COC(=O)C1CN(C(=O)C(C)Oc2ccc(C(C)C)cc2)c2ccccc2O1 (configuration not stated)	none | CHT act confirm 18 | HEK293 MP dye inactive
Fc1ccc(-[n+]2nc(Nc3ccccc3)sc2-c2c3ccccc3cc3ccccc23)cc1	none
COc1ccccc1-c1nnc2n1N=C(C(C)(C)C)CS2	none
CC[n+]1c(C)sc2c3ccsc3ccc21	CHT allo act 10 | CHT act confirm 48 | HEK293 MP dye -50
O=C(N/N=C/c1ccc(O)cc1)c1cc[n+](Cc2ccccc2)cc1	none | CHT act confirm 37 | HEK293 MP dye -29
COc1ccc(OC)c(NC(=O)NC2CCCc3ccccc32)c1 (configuration not stated)	none
O=C(CSc1ncnc2c1cnn2-c1ccccc1)NC1CCCC1	none
CN(C)Cc1cc(C(C)(C)c2cc(CN(C)C)c(O)c(CN(C)C)c2)cc(CN(C)C)c1O	CHT allo act 8.32 (no result: Kir21 inh, Rce1 inhib) | CHT act confirm 51.9 | HEK293 MP dye -57.7
CC1(C)Cc2c(cnn2-c2cccc(F)c2)C(NC(=O)CN2CCCC2=O)C1 (configuration not stated)	none
Nn1c(SCC(=O)NCC2CCCO2)nnc1-c1ccco1 (configuration not stated)	none (no result: CHT inh, Kir21 inh, Rce1 inhib, CHT allo act, TMEM16A inh)
CC(C)N(C(=O)COC(=O)[C@@H]1CC(O)CN1S(=O)(=O)c1ccc(C(C)(C)C)cc1)C(C)C (some centres not stated)	CHT allo act 7.1 | CHT act confirm inactive | HEK293 MP dye inactive
COC(=O)[C@]1(Cc2ccccc2)N[C@H](c2ccc(-c3ccc(F)cc3)cc2)[C@@H]2C(=O)N(C)C(=O)[C@@H]21	none
CCn1c(SCC(=O)Nc2nccs2)nnc1-c1ccccn1	none
